From PubChem BioAssay (Tox21)
Results filed as inconclusive are left out. Calls of active or inactive are those of the source. Unless noted, calls come from the whole dose curve; as a rule, active = well fitted curve in the direction sought with a large enough effect in the repeat runs; inconclusive = weak or mixed curves; inactive = no such curve, though single readings can be large; an effect the other way counts as inactive or inconclusive.

Experiments:
[1] = qHTS assay to identify small molecule antagonists of the estrogen related receptor (ERR) signaling pathway from Tox21 library - cell viability counter screen (AID 1224834); note: nearly all actives have a fitted effect of over 30% in size
How it was run: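 CellTiter-Fluor fluorescence measured; ERR cells; 17.5 h compound incubation at 37 C; 30 min reagent step.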

[2] = molecular target: Luciferin 4-monooxygenase (Photinus pyralis) (UniProt P08659); experiment: qHTS assay to identify small molecule inhibitors of firefly luciferase (AID 1224835); note: nearly all actives have a fitted effect of over 25% in size; note: potency is the fitted concentration of half-maximal effect; for activity change, negative = inhibition: series mostly up to about 120 µM
Chain of Luciferin 4-monooxygenase (Photinus pyralis) (P08659 whole entry, looked up): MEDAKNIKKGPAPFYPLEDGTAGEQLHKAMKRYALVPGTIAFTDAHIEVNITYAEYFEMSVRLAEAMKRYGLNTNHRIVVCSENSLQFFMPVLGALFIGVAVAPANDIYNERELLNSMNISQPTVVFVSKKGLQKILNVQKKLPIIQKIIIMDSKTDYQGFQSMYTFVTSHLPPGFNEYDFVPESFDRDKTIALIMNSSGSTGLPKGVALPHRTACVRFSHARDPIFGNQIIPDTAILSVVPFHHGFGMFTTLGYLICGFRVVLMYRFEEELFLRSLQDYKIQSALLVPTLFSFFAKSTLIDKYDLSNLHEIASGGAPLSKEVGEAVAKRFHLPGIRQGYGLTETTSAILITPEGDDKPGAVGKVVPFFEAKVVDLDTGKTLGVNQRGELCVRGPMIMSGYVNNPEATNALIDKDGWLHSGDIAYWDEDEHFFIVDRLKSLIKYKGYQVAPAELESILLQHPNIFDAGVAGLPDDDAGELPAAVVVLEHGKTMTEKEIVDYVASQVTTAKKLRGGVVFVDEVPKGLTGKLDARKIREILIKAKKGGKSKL
How it was run: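 Biochemical qHTS: compounds run as interplate titrations against purified firefly enzyme, with D-luciferin and ATP each at its KM concentration. Light output recorded by CCD imaging.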

[3] = qHTS assay to identify small molecule agonists of the constitutive androstane receptor (CAR) signaling pathway - cell viability counter screen (AID 1224836); note: series mostly up to about 92 µM; nearly all actives have a fitted effect of over 45% in size
How it was run: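 Double-stable HepG2 hepatoma cells (hCAR plus CYP2B6-2.2kb) are treated for 23 h at 37 C with test compounds in 15-point concentration series. PK11195 at 0.75 uM final is co-added. Cell viability is quantified by CellTiter-Fluor.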

[4] = qHTS assay to identify small molecule antagonists of the constitutive androstane receptor (CAR) signaling pathway - cell viability counter screen (AID 1224837); note: series mostly up to about 92 µM; nearly all actives have a fitted effect of over 45% in size
How it was run: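 Using CellTiter-Fluor, viability is scored in HepG2 cells stably carrying hCAR and a 2.2kb CYP2B6 reporter after 23 hr compound exposure across 15 concentrations, with CITCO present at 50 nM.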

[5] = molecular target: Nuclear receptor subfamily 1 group I member 3 (Homo sapiens) (UniProt Q14994); experiment: qHTS assay to identify small molecule agonists of the constitutive androstane receptor (CAR) signaling pathway (AID 1224839); note: nearly all actives have a fitted effect of over 15% in size; note: potency is the fitted concentration of half-maximal effect;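 for activation: HepG2 cells stably carrying human CAR and a CYP2B6 luciferase reporter; series mostly up to about 92 µM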
Chain of Nuclear receptor subfamily 1 group I member 3 (Homo sapiens) (Q14994 whole entry, looked up): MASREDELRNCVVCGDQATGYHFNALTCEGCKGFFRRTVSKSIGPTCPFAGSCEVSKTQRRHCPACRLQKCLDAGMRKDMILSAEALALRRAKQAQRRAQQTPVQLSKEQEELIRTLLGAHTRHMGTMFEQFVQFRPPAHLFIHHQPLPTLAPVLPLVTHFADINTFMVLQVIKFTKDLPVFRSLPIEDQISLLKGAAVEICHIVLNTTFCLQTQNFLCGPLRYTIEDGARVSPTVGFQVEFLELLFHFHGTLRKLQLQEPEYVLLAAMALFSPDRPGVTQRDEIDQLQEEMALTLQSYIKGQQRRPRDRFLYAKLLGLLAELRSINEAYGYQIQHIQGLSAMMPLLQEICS
How it was run: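 Readout: firefly luciferase luminescence via ONE-Glo. System: HepG2 double-stable for hCAR and CYP2B6-2.2kb. Conditions: 15-point compound titration, PK11195 at 0.75 uM final, 24 h incubation.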

[6] = qHTS assay to identify small molecule antagonists of the estrogen related receptor signaling pathway with the pleiotropic PPARgamma coactivator (PGC) from Tox21 10K library - cell viability counter screen (AID 1224840; active = well fitted cell-killing curve with a large enough effect in the repeat runs, not every such curve was filed as active; note: nearly all actives have a fitted effect of over 40% in size)
How it was run: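 Here the PGC/ERR cells serve as a cytotoxicity control: they are exposed to compounds for 17.5 hours at 37 C, and live-cell signal is quantified using CellTiter-Fluor fluorescence.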

[7] = molecular target: Thyrotropin receptor (Homo sapiens) (UniProt P16473); experiment: qHTS assay to identify small molecule agonists of the thyroid stimulating hormone receptor (TSHR) signaling pathway (AID 1224843; calls by dose curve; note: nearly all actives have a fitted effect of over 45% in size)
Chain of Thyrotropin receptor (Homo sapiens) (P16473 whole entry, looked up): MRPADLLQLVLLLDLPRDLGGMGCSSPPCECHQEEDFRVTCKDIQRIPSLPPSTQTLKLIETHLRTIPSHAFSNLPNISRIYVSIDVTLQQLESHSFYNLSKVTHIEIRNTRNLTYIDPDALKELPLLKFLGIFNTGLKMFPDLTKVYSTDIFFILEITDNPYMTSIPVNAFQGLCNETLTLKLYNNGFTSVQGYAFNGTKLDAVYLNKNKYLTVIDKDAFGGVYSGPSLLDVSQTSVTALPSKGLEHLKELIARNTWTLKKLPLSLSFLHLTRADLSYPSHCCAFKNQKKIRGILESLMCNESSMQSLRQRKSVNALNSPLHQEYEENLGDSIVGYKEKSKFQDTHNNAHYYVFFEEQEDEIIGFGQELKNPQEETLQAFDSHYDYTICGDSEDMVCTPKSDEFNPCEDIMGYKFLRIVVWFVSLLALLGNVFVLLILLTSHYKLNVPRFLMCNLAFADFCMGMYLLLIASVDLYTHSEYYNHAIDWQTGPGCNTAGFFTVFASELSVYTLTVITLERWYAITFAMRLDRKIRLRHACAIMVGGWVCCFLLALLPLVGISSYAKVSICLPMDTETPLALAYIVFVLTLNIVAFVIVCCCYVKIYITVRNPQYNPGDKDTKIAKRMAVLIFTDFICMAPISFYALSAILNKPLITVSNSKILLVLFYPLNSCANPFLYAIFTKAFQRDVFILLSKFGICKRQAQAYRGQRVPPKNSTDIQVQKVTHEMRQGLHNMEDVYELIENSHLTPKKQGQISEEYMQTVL
How it was run: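 Steps: seed 800 TSHR-HEK293 cells per well; add test compound and hold 30 min at ambient temperature; dispense cAMP-d2 then anti-cAMP cryptate; incubate 1 h at ambient; measure fluorescence intensity.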

[8] = qHTS assay to identify small molecule antagonists of the estrogen related receptor signaling pathway with the pleiotropic PPARgamma coactivator (PGC) from Tox21 10K library (AID 1224841; call rule not given here; note: series mostly up to about 92 µM; actives are mostly falling curves and most rising ones were filed inactive; nearly all actives have a fitted effect of over 50% in size)
How it was run: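 Each well held 2,000 PGC/ERR cells, pre-incubated six hours (37 C, 5% CO2). Test substances in DMSO were added by pin tool and left for 18 h at 37 C before luciferase detection by One-Glo.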

[9] = qHTS assay to identify small molecule agonists of the estrogen related receptor signaling pathway with the pleiotropic PPARgamma coactivator (PGC) from Tox21 10K library (AID 1224842); note: nearly all actives have a fitted effect of over 15% in size
How it was run: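 PGC/ERR reporter cell line, 2,000 cells per well, incubated 6 h at 37 C before 23 nL compound in DMSO was added. After 18 h at 37 C, One-Glo luminescence read following 30 min at room temperature.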
% is set by controls: 0 for no effect and ±100 for the full control effect.

CCCCCCC(=O)CCCCCC/C=C/C[C@@H](O)[C@H](O)[C@@](N)(CO)C(=O)O
inactive: viability change, negative = cytotoxic [1] 6.53% [at 19 µM] | activity change, negative = inhibition [2] -3.87% [at 23.6 µM] | viability change, negative = cytotoxic [3] 6.33% [at 19 µM] | activity change, negative = cytotoxicity [4] -0.0318% [at 19 µM] | activation [5] -1.84% [at 19 µM] | viability change, negative = cytotoxic [6] 12.4% [at 19 µM] | activation [7] -1.25% [at 19 µM]

C[N+]1(C)CCCCC1
inactive: Potency [1] | Potency [2] | Potency [3] | Potency [4] | Potency [5] | Potency [6] | Potency [7]

CC(C)(C1CCC(O)CC1)C1CCC(O)CC1 (stereo unspecified)
inactive: Potency [1] | Potency [2] | Potency [3] | Potency [4] | Potency [6]
active: Potency [5] 19.3 µM

CN(CCO)CCO
inactive: Potency [1] | Potency [2] | Potency [3] | Potency [4] | Potency [5] | Potency [6] | Potency [7]

NNC(N)=O
inactive: Potency [1] | Potency [2] | Potency [3] | Potency [4] | Potency [5] | Potency [6] | Potency [7]

Brc1c(Br)c(Br)c(Br)c(Br)c1Br
inactive: viability change, negative = cytotoxic [1] 3.18% [at 8.39 µM] | activity change, negative = inhibition [2] -3.44% [at 10.5 µM] | viability change, negative = cytotoxic [3] 3.28% [at 8.39 µM] | activity change, negative = cytotoxicity [4] -3.15% [at 8.39 µM] | activation [5] -2.38% [at 8.39 µM] | viability change, negative = cytotoxic [6] -4.4% [at 8.39 µM] | activation [7] 1.42% [at 8.39 µM]

COc1cccc(C=O)c1
inactive: Potency [1] | Potency [2] | Potency [3] | Potency [4] | Potency [5] | Potency [6] | Potency [8] | Potency [9] | Potency [7]

Cc1ccc2c(c1)C1CN(C)CCC1N2 (stereo unspecified)
inactive: viability change, negative = cytotoxic [1] 8.02% [at 19 µM] | activity change, negative = inhibition [2] -0.519% [at 23.6 µM] | viability change, negative = cytotoxic [3] 3.2% [at 19 µM] | activity change, negative = cytotoxicity [4] 1.97% [at 19 µM] | activation [5] 2.22% [at 19 µM] | viability change, negative = cytotoxic [6] 2.92% [at 19 µM] | activity, negative = inhibition [8] -1.31% [at 19 µM] | activation [9] -0.364% [at 19 µM] | activation [7] 15.7% [at 19 µM]

O=C(O)C(Cl)Br (stereo unspecified)
inactive: Potency [1] | Potency [2] | Potency [3] | Potency [4] | Potency [5] | Potency [6] | Potency [7]

CCC(=O)c1ccc(Cl)cc1
inactive: Potency [1] | Potency [2] | Potency [3] | Potency [4] | Potency [5] | Potency [6] | Potency [8] | Potency [9] | Potency [7]

O=C(Cl)C(Cl)Cl
inactive: Potency [1] | Potency [2] | Potency [3] | Potency [4] | Potency [5] | Potency [6] | Potency [7]

O=c1[nH]c2ccccc2o1
inactive: Potency [1] | Potency [2] | Potency [3] | Potency [4] | Potency [5] | Potency [6] | Potency [9] | Potency [7]

O=C(Cl)C(Cl)(Cl)Cl
inactive: Potency [1] | Potency [2] | Potency [3] | Potency [4] | Potency [5] | Potency [6]

OP(O)c1ccccc1
inactive: Potency [1] | Potency [2] | Potency [3] | Potency [4] | Potency [5] | Potency [6] | Potency [8] | Potency [9] | Potency [7]

CCOC(=O)Nc1cccc(OC(=O)Nc2ccccc2)c1
active: Potency [2] 31.7 µM | Potency [5] 30.6 µM
inactive: Potency [1] | Potency [3] | Potency [4] | Potency [6] | Potency [7]

O=C(CCl)NCO
inactive: Potency [1] | Potency [2] | Potency [3] | Potency [4] | Potency [5] | Potency [6] | Potency [8] | Potency [9]

Cn1c(CCCC(=O)O)nc2cc(N(CCCl)CCCl)ccc21
inactive: Potency [1] | Potency [2] | Potency [3] | Potency [4] | Potency [5] | Potency [6] | Potency [8] | Potency [9] | Potency [7]

C=CCCC#N
inactive: Potency [1] | Potency [2] | Potency [3] | Potency [4] | Potency [5] | Potency [6] | Potency [7]

BrCC1CO1 (stereo unspecified)
inactive: Potency [1] | Potency [2] | Potency [3] | Potency [4] | Potency [5] | Potency [6]

COc1cc(CC(C)N)cc(OC)c1OC (stereo unspecified)
inactive: Potency [1] | Potency [2] | Potency [3] | Potency [4] | Potency [5] | Potency [6] | Potency [8] | Potency [9]

NCCOS(=O)(=O)O
inactive: Potency [1] | Potency [2] | Potency [3] | Potency [4] | Potency [6]

CN(C)CCc1c[nH]c2cccc(OP(=O)(O)O)c12
inactive: Potency [1] | Potency [2] | Potency [3] | Potency [4] | Potency [6]

CC[C@@H](CO)NC(=O)[C@@H]1C=C2c3cccc4[nH]cc(c34)C[C@H]2N(C)C1
inactive: Potency [1] | Potency [2] | Potency [3] | Potency [4] | Potency [6] | Potency [8] | Potency [9] | Potency [7]

C=CC(=O)OCCN(C)C
inactive: Potency [1] | Potency [2] | Potency [3] | Potency [4] | Potency [6] | Potency [8] | Potency [9]

CCN[C@@H](C)Cc1ccccc1
inactive: Potency [1] | Potency [2] | Potency [3] | Potency [4] | Potency [6] | Potency [8] | Potency [9] | Potency [7]

CC(C)(N)Cc1ccccc1Cl
inactive: Potency [1] | Potency [2] | Potency [3] | Potency [4] | Potency [6] | Potency [8] | Potency [9] | Potency [7]

CCCCCCCCSC(=O)Oc1cc(Cl)nnc1-c1ccccc1
inactive: Potency [1] | Potency [2] | Potency [3] | Potency [4] | Potency [6]
